Laboratory results as given in PubChem BioAssay (NCI).
The panel holds about 83,000 compounds, 20% with a hit somewhere; the sample as a whole holds those more often.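 Plates (96-well) were seeded with cells, treated with compound at one concentration, and incubated for 48 hours before percent growth was determined.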 Unmarked numbers belong to inactive results. The source made the active and inactive calls. Rule for the calls: active = growth percent below 10; inactive = the rest.

These molecules were tested on ACHN renal (assay: NCI-60 one-dose screen, 48 h (100 = growth as untreated, 0 = no growth, -100 = all killed)). Conditions: 10 µM unless noted.

SMILES	growth
Cc1ncc(C(=O)Nc2ccc(CN3CCN(C)CC3)c(C(F)(F)F)c2)cc1C#Cc1cnc(NC2CC2)c2ncccc12	-100% (active)
COc1cc(NC(C)CCCN)c2nccc(C)c2c1OC (stereo not given)	100%
CCOC(=O)CCCCCCCCC(=O)OCC	113%
CCCCCCCCC/C(=N\NC(=O)c1ccncc1)c1ccc(O)c(O)c1O	15.8%
C/C=C(/C)C(=O)OC1C=C(CO)C(=O)C(OC(=O)C2(C)OC2C)C1C(C)C (stereo not given)	-96.8% (active)
Cc1nc(NC(=O)NC2CCCCC2)sc1C(=O)NN	97.8%
COc1ccc(Cn2cc3c(c2-c2ccc(OC)cc2)CCc2cnoc2-3)cc1	30.7%
CCOC(=O)CSSCC(=O)OCC	103%
O=C(N/N=C/c1cc(Cl)ccc1O)C(=O)N/N=C/c1cc(Cl)ccc1O	53.4%
Nc1nc2c(c3cnccc13)C(c1cccc(Br)c1)Cc1cnccc1-2 (stereo not given)	16.7%
COc1ccc(Cn2cc3c(c2-c2ccc(O)cc2)CCc2cnoc2-3)cc1	34.1%
COc1cccc(CNC(=O)c2cccc(C3CC(=O)c4c(cc(OC)c(OC)c4OC)O3)c2)c1 (stereo not given)	47.9%
COc1nc(OC)nc(-c2cc(-c3cc(OC)c(OC)c(OC)c3)no2)n1	108%
O=C(N/N=C/c1ccccc1Cl)c1cccc2ccccc12	105%
CCCCCCCCCC[N+](C)(C)C	24.9%
Cc1nc2c(nnn2-c2ccccc2)c2nc(-c3ccc(Cl)cc3)oc(=O)c12	107%
Cc1nc(N)sc1C(=O)NCCO	103%
CCCCCCCCCCCCCCCCC(=O)O.CCCCCCCCCCCCCCCCCC(=O)O.CCCCCCCCCCCCCCCCCC(=O)O.CCCCCCCCCCCCCCCCCC(=O)O.CCCCCCCCCCCCCCCCCC(=O)O.CO[CH-]OC12COC1CC(O)C1(C)C(O)C(OC(C)O)C3=C(C)C(OC(=O)C(O)C([NH-])c4ccccc4)CC(O)(C(OC(=O)c4ccccc4)C21)C3(C)C.[Cu+].[Zn].[Zn].[Zn].[Zn].[Zn] (stereo not given)	36.2%
O=S(=O)(O)CCI	112%
CC1(C)NCCC[C@]2(C)[C@H]3CC=C4[C@@H]5C[C@](C)(COC(=O)c6ccccc6C(=O)O)CC[C@]5(C)CC[C@@]4(C)[C@]3(C)CC[C@@H]12	43.3%

SMILES	growth
c1ccc2[nH]c(-c3ccc(OCCCCCOc4ccc(-c5nc6ccccc6[nH]5)cc4)cc3)nc2c1	35.5%
COc1nc(OC)nc(-c2cc(C(=O)c3ccc(Br)cc3)n3cc(C)cc(C)c23)n1	18.5%
CN1CCN(Cc2ccc(NC(=O)c3ccc(C#Cc4c(N)ncc5ccc(F)cc45)cc3)cc2C(F)(F)F)CC1	-92.6% (active)
CC(C)(C)OC(=O)N1C/C(=C\c2ccccc2)C(=O)/C(=C/c2ccccc2)C1	106%
O=C(CN1C(=O)NC(c2ccccc2)(c2ccccc2)C1=O)c1ccc(N2CCCC2)cc1	89.9%
C[C@H]1C[C@@H](n2cnc3c(N)nccc32)[C@H](O)[C@@H]1O	101%
Cc1nc2c(nnn2-c2ccccc2)c2nc(-c3ccccc3)oc(=O)c12	105%
COc1cc2oc(-c3ccc(NC(=O)c4ccccc4)cc3)cc(=O)c2c(OC)c1OC	83.5%
COc1cccc2c1n([O-])c1cccc(OC)c1[n+]2=O	72.3%
CC1C(=O)CCCC1=O	104%
Oc1ccccc1/C=N/N=C/c1c(O)ccc2ccccc12	80%
FC(F)(F)c1cccc(-c2[nH]ncc2-c2nnnn2-c2ccccc2)c1	68.6%
Nc1ccc(S(=O)(=O)c2ccc(NO)cc2)cc1	114%
Nc1ccc(S(=O)(=O)Nc2cc(F)cc(F)c2)cc1	98.7%
CC(C)(C)c1ccc([I+]c2ccc(C(C)(C)C)cc2)cc1	47.3%
O=C1NCCN1/N=C/c1c(Cl)nc2n1CCS2	108%
CC(=O)OCC1O[C@@H](OC(C)=O)[C@@H](NC(=O)NS(=O)(=O)c2ccccc2)C(OC(C)=O)[C@@H]1OC(C)=O (stereo not given in full)	104%
COc1ccc(Cn2cc3c(c2-c2ccccc2)CCc2cnoc2-3)cc1OC	57.7%
CCn1cc(C(=O)O)c(=O)c2cc(F)c(N3CCN(S(=O)(=O)c4ccc(Cl)cc4)CC3)cc21	28.7%
Cc1ccc(C(=O)Nc2ccc(CN3CCN(C)CC3)c(C(F)(F)F)c2)cc1C#Cc1cnc(N)c2ccc(C#N)cc12	9.19% (active)

What follows are molecules tested on CAKI-1 renal in the same assay as above. Conditions: 10 µM unless noted.

SMILES	growth
Cc1ncc(C(=O)Nc2ccc(CN3CCN(C)CC3)c(C(F)(F)F)c2)cc1C#Cc1cnc(NC2CC2)c2ncccc12	-0.579% (active)
COc1cc(NC(C)CCCN)c2nccc(C)c2c1OC (stereo not given)	99.9%
CCOC(=O)CCCCCCCCC(=O)OCC	105%
CCCCCCCCC/C(=N\NC(=O)c1ccncc1)c1ccc(O)c(O)c1O	14.3%
C/C=C(/C)C(=O)OC1C=C(CO)C(=O)C(OC(=O)C2(C)OC2C)C1C(C)C (stereo not given)	-23.6% (active)
Cc1nc(NC(=O)NC2CCCCC2)sc1C(=O)NN	132%
COc1ccc(Cn2cc3c(c2-c2ccc(OC)cc2)CCc2cnoc2-3)cc1	14.8%
CCOC(=O)CSSCC(=O)OCC	97.5%
O=C(N/N=C/c1cc(Cl)ccc1O)C(=O)N/N=C/c1cc(Cl)ccc1O	37.2%
Nc1nc2c(c3cnccc13)C(c1cccc(Br)c1)Cc1cnccc1-2 (stereo not given)	25.6%
COc1ccc(Cn2cc3c(c2-c2ccc(O)cc2)CCc2cnoc2-3)cc1	15.3%
COc1cccc(CNC(=O)c2cccc(C3CC(=O)c4c(cc(OC)c(OC)c4OC)O3)c2)c1 (stereo not given)	77.3%
COc1nc(OC)nc(-c2cc(-c3cc(OC)c(OC)c(OC)c3)no2)n1	96.1%
O=C(N/N=C/c1ccccc1Cl)c1cccc2ccccc12	96.8%
CCCCCCCCCC[N+](C)(C)C	58.4%
Cc1nc2c(nnn2-c2ccccc2)c2nc(-c3ccc(Cl)cc3)oc(=O)c12	94.7%
Cc1nc(N)sc1C(=O)NCCO	129%
CCCCCCCCCCCCCCCCC(=O)O.CCCCCCCCCCCCCCCCCC(=O)O.CCCCCCCCCCCCCCCCCC(=O)O.CCCCCCCCCCCCCCCCCC(=O)O.CCCCCCCCCCCCCCCCCC(=O)O.CO[CH-]OC12COC1CC(O)C1(C)C(O)C(OC(C)O)C3=C(C)C(OC(=O)C(O)C([NH-])c4ccccc4)CC(O)(C(OC(=O)c4ccccc4)C21)C3(C)C.[Cu+].[Zn].[Zn].[Zn].[Zn].[Zn] (stereo not given)	27%
O=S(=O)(O)CCI	107%
CC1(C)NCCC[C@]2(C)[C@H]3CC=C4[C@@H]5C[C@](C)(COC(=O)c6ccccc6C(=O)O)CC[C@]5(C)CC[C@@]4(C)[C@]3(C)CC[C@@H]12	86%

SMILES	growth
c1ccc2[nH]c(-c3ccc(OCCCCCOc4ccc(-c5nc6ccccc6[nH]5)cc4)cc3)nc2c1	94.1%
COc1nc(OC)nc(-c2cc(C(=O)c3ccc(Br)cc3)n3cc(C)cc(C)c23)n1	64.8%
CN1CCN(Cc2ccc(NC(=O)c3ccc(C#Cc4c(N)ncc5ccc(F)cc45)cc3)cc2C(F)(F)F)CC1	42.7%
CC(C)(C)OC(=O)N1C/C(=C\c2ccccc2)C(=O)/C(=C/c2ccccc2)C1	84.8%
O=C(CN1C(=O)NC(c2ccccc2)(c2ccccc2)C1=O)c1ccc(N2CCCC2)cc1	70.5%
C[C@H]1C[C@@H](n2cnc3c(N)nccc32)[C@H](O)[C@@H]1O	116%
Cc1nc2c(nnn2-c2ccccc2)c2nc(-c3ccccc3)oc(=O)c12	93.8%
COc1cc2oc(-c3ccc(NC(=O)c4ccccc4)cc3)cc(=O)c2c(OC)c1OC	96.8%
COc1cccc2c1n([O-])c1cccc(OC)c1[n+]2=O	304%
CC1C(=O)CCCC1=O	100%
Oc1ccccc1/C=N/N=C/c1c(O)ccc2ccccc12	91.6%
FC(F)(F)c1cccc(-c2[nH]ncc2-c2nnnn2-c2ccccc2)c1	69.4%
Nc1ccc(S(=O)(=O)c2ccc(NO)cc2)cc1	102%
Nc1ccc(S(=O)(=O)Nc2cc(F)cc(F)c2)cc1	100%
CC(C)(C)c1ccc([I+]c2ccc(C(C)(C)C)cc2)cc1	87.6%
O=C1NCCN1/N=C/c1c(Cl)nc2n1CCS2	98.7%
CC(=O)OCC1O[C@@H](OC(C)=O)[C@@H](NC(=O)NS(=O)(=O)c2ccccc2)C(OC(C)=O)[C@@H]1OC(C)=O (stereo not given in full)	94.9%
COc1ccc(Cn2cc3c(c2-c2ccccc2)CCc2cnoc2-3)cc1OC	18.9%
CCn1cc(C(=O)O)c(=O)c2cc(F)c(N3CCN(S(=O)(=O)c4ccc(Cl)cc4)CC3)cc21	43.6%
Cc1ccc(C(=O)Nc2ccc(CN3CCN(C)CC3)c(C(F)(F)F)c2)cc1C#Cc1cnc(N)c2ccc(C#N)cc12	33.6%
